Data as given in PMC4336329 (PLoS ONE, 2015).
Among all 310,000 compounds or so, about 14,000 (4.5%) showed an effect of 50% or more. Effects have a minus sign here. Shown is part of a subset that was picked to be rich in strong results.

target: human ether-à-go-go-related gene (hERG) potassium channel (human, UniProt Q12809); assay: primary screen, population patch clamp on CHO cells stably expressing hERG; higher = less effect of the substance
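Also: peak tail current of the secondary pulse compared with the same well before compound.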

human ether-à-go-go-related gene (hERG) potassium channel, sequence (Q12809 whole entry, looked up): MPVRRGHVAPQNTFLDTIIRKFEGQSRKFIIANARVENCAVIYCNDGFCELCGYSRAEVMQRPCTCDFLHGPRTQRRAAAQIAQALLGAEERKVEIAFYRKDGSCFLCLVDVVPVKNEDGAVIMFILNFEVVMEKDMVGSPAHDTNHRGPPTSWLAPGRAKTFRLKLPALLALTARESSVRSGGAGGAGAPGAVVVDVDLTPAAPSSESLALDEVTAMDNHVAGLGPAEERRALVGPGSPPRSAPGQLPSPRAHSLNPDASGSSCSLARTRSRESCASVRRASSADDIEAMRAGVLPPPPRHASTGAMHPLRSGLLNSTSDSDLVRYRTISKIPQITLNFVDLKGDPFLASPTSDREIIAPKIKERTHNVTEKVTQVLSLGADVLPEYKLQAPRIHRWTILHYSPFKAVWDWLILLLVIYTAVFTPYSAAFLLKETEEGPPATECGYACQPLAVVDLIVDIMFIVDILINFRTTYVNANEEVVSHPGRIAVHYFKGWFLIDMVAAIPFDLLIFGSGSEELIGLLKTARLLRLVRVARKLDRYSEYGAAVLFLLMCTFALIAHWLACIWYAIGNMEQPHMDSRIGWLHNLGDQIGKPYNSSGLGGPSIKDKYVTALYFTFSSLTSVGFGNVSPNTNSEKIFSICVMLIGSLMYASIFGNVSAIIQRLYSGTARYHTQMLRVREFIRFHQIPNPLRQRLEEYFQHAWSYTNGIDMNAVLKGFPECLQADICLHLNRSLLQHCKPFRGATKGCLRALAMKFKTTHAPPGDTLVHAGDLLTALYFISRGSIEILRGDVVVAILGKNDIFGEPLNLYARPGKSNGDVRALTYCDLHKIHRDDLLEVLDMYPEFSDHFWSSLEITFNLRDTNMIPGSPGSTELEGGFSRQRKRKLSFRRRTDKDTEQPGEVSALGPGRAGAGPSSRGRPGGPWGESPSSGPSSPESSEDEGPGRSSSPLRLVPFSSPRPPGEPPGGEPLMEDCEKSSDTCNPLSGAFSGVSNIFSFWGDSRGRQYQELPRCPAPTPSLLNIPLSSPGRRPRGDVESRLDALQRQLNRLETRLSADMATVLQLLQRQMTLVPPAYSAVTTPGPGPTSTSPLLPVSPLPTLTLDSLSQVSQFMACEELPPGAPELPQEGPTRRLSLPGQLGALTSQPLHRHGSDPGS

Row | SMILES | hERG current change (%, negative = inhibition) at 10uM [%]
1 | Cc1cc(C)n(CC(=O)NNC(=O)COc2ccc(Cl)cc2Cl)n1 | 3.06
2 | COc1ccc(C(=O)C2CCCN(C3CSCCSC3)C2)c(OC)c1 (centres unmarked) | -43.6
3 | CCOC(=O)[C@@H]1[C@H]2COc3ccccc3[C@@H]2N2C(=O)N(c3ccccc3)C(=O)[C@@]12C | 11.4
4 | COc1ccc(Nc2nc(-c3cc4cccc(OC)c4oc3=O)cs2)cc1 | 11.6
5 | Cc1occc1-c1nnc(SCC(=O)Nc2ccc(F)cc2)n1Cc1ccccc1 | -49.4
6 | CCNCC(O)c1cccc(O)c1 (centres unmarked) | 20.8
7 | Cc1cc(C)cc(N(CC(=O)NCc2cccnc2)S(C)(=O)=O)c1 | -1.95
8 | O=C(c1ccc2c(c1)OCCO2)C1CCN(C(=O)c2ccc(F)c(F)c2)CC1 | -15.7
9 | O=C(Nc1ccncc1)c1ccc2c(c1)OCCO2 | 11.8
10 | CCCC1CC(C)(/C(C)=N\NC(N)=S)OC1=O (centres unmarked) | 12.4
11 | COc1ccc(C2=Nn3c([n+](C)c4ccccc43)SC2)cc1.[Br-] | -44.2
12 | O=C(NCC1CCCN(Cc2ccc3c(c2)OCCO3)C1)c1ccc2c(c1)OCO2 (centres unmarked) | -18.8
13 | CCOc1ccc(OCCCC(=O)N(CC)CC(=O)Nc2c(F)cccc2F)cc1 | -5.99
14 | Cc1nonc1CC(=O)N1CCCC(C(=O)c2cccc(C(F)(F)F)c2)C1 (centres unmarked) | -56.2
15 | CCN(Cc1ccc(O)cc1)CC1CCCN(CCc2cccc(F)c2)C1 (centres unmarked) | -71.1
16 | Clc1ncccc1-c1nnn(-c2ccccc2)n1 | 15.1
17 | CCN(CC)S(=O)(=O)c1cc(NC(=O)Cn2cnc3ccccc3c2=O)ccc1C | -54.8
18 | O=C(COC(=O)c1cc([N+](=O)[O-])ccc1N1CCOCC1)Nc1c(Cl)cccc1Cl | -5.53
19 | O=C(NNC(=O)C1CCN(Cc2cccc(F)c2)CC1)c1cccc(Cl)c1 | -8.28
20 | O=C(NC(=S)Nc1ncccn1)c1ccccc1Cl | 11.8
21 | CC1CCN(C(=O)c2cc3c(=O)n4ccccc4nc3s2)CC1 | 18.7
22 | O=C(NC(c1ccccc1)C(Cl)(Cl)Cl)c1ccccc1 (centres unmarked) | -11.3
23 | CCc1n[nH]c(=S)n1/N=C/c1ccc(NC(C)=O)cc1 | 13

Row | SMILES | hERG current change (%, negative = inhibition) at 10uM [%]
24 | COc1ccccc1OCC(=O)NCCSCc1ccc(Cl)cc1 | -45
25 | Cn1nc([N+](=O)[O-])nc1Sc1cccc2cccnc12 | 13.9
26 | CC(C)(CNC(=O)c1ccc(Cl)c(S(=O)(=O)N2CCc3ccccc3C2)c1)N1CCOCC1 | -50.3
27 | O=C1NC(=S)N/C1=C/c1cc([N+](=O)[O-])ccc1O | 12.8
28 | COc1ccc(C2=NN(C(=O)CN3CCCCC3)C(c3ccc(C)cc3)C2)cc1 (centres unmarked) | -54.9
29 | CN1C(=O)C(=Cc2ccc(-c3cccc(Cl)c3)o2)C(=O)N(C)C1=O | 10.2
30 | O=C(CSc1nnc(-c2ccncc2)n1Cc1ccco1)Nc1nccs1 | -27
31 | O=S(=O)(c1ccc(Br)cc1)c1nc(-c2ccccc2)oc1N1CCOCC1 | -30.7
32 | CCc1c(C)nc2ncnn2c1N1CCC(C(=O)Nc2cccc(C(C)=O)c2)CC1 | -22.6
33 | CCc1ccccc1NC(=S)N(CCN(C)C)C(C)c1ccccn1 (centres unmarked) | -30.8
34 | CC(C)C(=O)Nc1ccccc1N1CCN(C(=O)c2ccccc2)CC1 | -14.2
35 | Cc1cccc(C)c1NC(=O)CCS(=O)(=O)c1ccc(Br)cc1 | 31.2
36 | Cc1c(NC(=O)/C(C#N)=C/c2ccc(-c3cccc(Cl)c3)o2)c(=O)n(-c2ccccc2)n1C | -24.5
37 | O=c1[nH]c(=S)[nH]c(O)c1N=Nc1cccc(S(=O)(=O)N2CCOCC2)c1 | 9.03
38 | COc1ccc(C(=O)N2CCN(c3nc(C4CC4)nc4sc(C)c(C)c34)CC2)cc1.Cl | -23.8
39 | Fc1ccc(N=c2ssnc2Cl)c(F)c1 | 22.1
40 | CCc1ccc(N(CC)c2ncnc3nc[nH]c23)cc1 | -4.89
41 | Cc1nc2c(-c3ccccc3)c(C)nn2c(C)c1CCC(=O)N1CCC2(CC1)OCCO2 | -40.5
42 | CN(c1ccc(C(=O)N2CCCCCC2)cc1)S(=O)(=O)c1ccc(Cl)cc1 | -63
43 | O=C(Cc1ccc(Cl)cc1)N/N=C/c1ccncc1 | -27.3
44 | Cc1ccc(-c2csc(NC(=O)CN3CCC(C(N)=O)CC3)n2)cc1 | 8.38
45 | CCOCCCNC(=O)c1cc2c(=O)n3cccc(C)c3nc2n1C | 12.4
46 | CC(C)N(Cc1ccccc1)CC(O)COc1ccc(S(=O)(=O)N2CCOCC2)cc1Cl (centres unmarked) | -32.3

Row | SMILES | hERG current change (%, negative = inhibition) at 10uM [%]
47 | CN(C)c1ccc(/C=N/N(CCO)C2=NS(=O)(=O)c3ccccc32)cc1 | 21.8
48 | CCOC(=O)N1CCc2c(sc(NC(=O)CN3CCN(C)CC3)c2C(=O)Nc2ccccc2)C1 | -77.2
49 | N#CC1=C(SCc2ccc(C#N)cc2)N=C(N)C(c2nc(-c3ccccc3)cs2)C12CCCCC2 (centres unmarked) | 12.3
50 | COCCn1c(C)cc(C(=O)CN2C(=O)NC3(CCCCCC3)C2=O)c1C | -27.8
51 | Cc1cccc(N(C(=O)Cn2nnc3ccccc32)C(C(=O)NC(C)(C)C)c2ccsc2)c1C (centres unmarked) | 19.7
52 | Cc1ccccc1OCC(=O)OCC(=O)Nc1cc(C(F)(F)F)ccc1N1CCOCC1 | 12.9
53 | Cc1cccn2c(CN(C)CC3CCCCO3)c(C(=O)N3CCCCC3)nc12 (centres unmarked) | 20.9
54 | COc1ccccc1-c1nnc2sc(-c3ccc(N(C)C)cc3)nn12 | -11
55 | Cc1oc(-c2ccc(Cl)cc2)nc1CS(=O)CC(=O)NCCCN1CC(C)CC(C)C1 (centres unmarked) | -65.5
56 | COc1cccc(NC(=O)C2C3C=CC(O3)C2C(=O)O)c1 (centres unmarked) | 10.6
57 | Cc1cccc(OCC(O)Cn2c(=N)n(CCN3CCOCC3)c3ccccc32)c1.Cl (centres unmarked) | -57.9
58 | CN(C)CCCN(C(=O)c1ccc(S(=O)(=O)N2CCCCCC2)cc1)c1nc2ccc(Br)cc2s1.Cl | -22
59 | CCN1CCN(c2ccc(S(=O)(=O)N3CCCCC3)cc2NC(=O)c2cc3ccccc3o2)CC1 | -53.7
60 | COc1ccc(C(=O)NNC(=O)CN2CCC(n3nnc4cc(C)ccc43)CC2)cc1 | -15
61 | CN1CCN(C(CNC(=O)Nc2ccc(Cl)cc2)c2ccc(F)cc2)CC1 (centres unmarked) | -56.3
62 | O=C(O)c1ccc2c(c1)C1C=CCC1C(c1cc3c(cc1Br)OCO3)N2 (centres unmarked) | 21.2
63 | CSCC(=O)N1CCC(n2nccc2NC(=O)CCCc2ccccc2)CC1 | -17.6
64 | CN(C)CCN(Cc1ccco1)S(=O)(=O)c1ccc(-c2ccc(=O)[nH]n2)s1 | -64.4
65 | O=C(CN1CCN(S(=O)(=O)N2CCOCC2)CC1)Nc1cc(Cl)ccc1Cl | -55.2
66 | CC(Cc1ccccc1)NC(=O)/C=C/c1ccc([N+](=O)[O-])cc1 (centres unmarked) | -51.7
67 | Cc1ccc(C(=O)N/C(=C\c2ccc(F)cc2)C(=O)NCc2ccncc2)cc1 | -75.9
68 | CC(=O)c1cccc(Nc2cc(C)nc3ccccc23)c1.Cl | -64
69 | Cc1ccc(OCCC(=O)Nc2ccc3c(c2)OCO3)cc1 | 0.269

Row | SMILES | hERG current change (%, negative = inhibition) at 10uM [%]
70 | CCCCCCNC(=O)c1cc(-c2ccco2)nc2ccccc12 | -11.5
71 | Cc1ccc(-c2nn(C)c(=O)c3ccccc23)cc1CNC(=O)c1ccco1 | -36.7
72 | Cc1ccc(OCC(=O)Nc2cnn(CCCC(=O)O)c2)c([N+](=O)[O-])c1 | 3.59
73 | COc1ccc(N2CCN(Cc3nnnn3C3CCCCC3)CC2)cc1 | 6.34
74 | O=C(CN1CCN(S(=O)(=O)c2ccc(F)cc2)CC1)c1ccc(O)c(O)c1 | -34.9
75 | COC(=O)/C(C#N)=C\c1c(OC)[nH]c2ccccc12 | 14
76 | CC1(c2cccc(Br)c2)NC(=O)N(CC(=O)Nc2ccc3c(c2)OCO3)C1=O (centres unmarked) | -12.5
77 | CC1=C(C)C(OCCBr)N(c2cc(O)c(Cl)cc2F)C1=O (centres unmarked) | 4.66
78 | COCCn1c(SCC(=O)N2CCCC2)nnc1-c1ccco1 | 18.6
79 | CCN(CC)CCCNc1nc2ccccc2c2nc(-c3ccncc3)nn12 | -56.6
80 | CC(C)c1nnc(NC(=O)CCC(=O)NCc2ccccc2Cl)s1 | 11.2
81 | O=C(COC(=O)c1cc([N+](=O)[O-])ccc1N1CCOCC1)c1ccc(F)cc1 | -55.9
82 | COc1ccc2nc(C)c3cc(C)oc3c2c1 | -15.5
83 | CCOc1ccc(C2C=C(c3ccccc3)Nc3ncnn32)cc1 (centres unmarked) | -47.2
84 | Cc1ccc(CCNC(=O)c2nn(C)c3c2CS(=O)(=O)c2ccccc2-3)cc1 | -39.7
85 | COc1ccc(C(=O)NCc2cc(C)nc3ccccc23)cc1 | -13.6
86 | C[C@@H]1NC(=O)c2cc([N+](=O)[O-])cc(I)c2NCC[C@@H](C(N)=O)NC(=O)[C@H](CC(N)=O)NC1=O | 11.2
87 | Cc1cc(NC(=O)c2c(-c3c(Cl)cccc3Cl)noc2C)n(C)n1 | 16
88 | COc1ccc(OC)c(-n2c(CN3CCC(C(N)=O)CC3)nc3ccccc3c2=O)c1 | -0.126
89 | COc1ccc(NC(=O)CCN2CCCCCC2)cc1 | -12.3
90 | Cc1c(N=C/C=C2/N(C)c3ccccc3C2(C)C)c(=O)n(-c2ccccc2)n1C | -38.1
91 | COc1ccc(OCC(O)CN2CCN(CC(O)COc3ccc(OC)cc3)CC2)cc1 (centres unmarked) | -47.5
92 | COCCCNC(=O)c1cc(-c2cccnc2)nc2ccc(S(=O)(=O)N3CCCCCC3)cc12 | 30.6
